{"source": "PubChem BioAssay (NCATS)", "note": "Records with an inconclusive call do not appear. Values without a mark were called inactive. The source made the active and inactive calls. Calls come from the whole dose curve; as a rule, active = well fitted cell-killing curve with a large enough effect; inconclusive = small, poorly fitted or top-dose-only effect, or effect the other way; inactive = flat fitted curve, though single readings scatter.", "data": [{"system": "Hek293T", "assay": "Primary qHTS to identify gynecologic anti-cancer compounds using libraries of approved drugs and bioactive compounds (AID 1345084); note: nearly all actives have a fitted effect of over 55% in size; note: potency is the fitted concentration of half-maximal effect; for activity change, negative = cytotoxicity: % is set by controls: 0 for no effect and ±100 for the full control effect", "details": "Gynecologic cancer cell panel viability, ATPlite luminescence, 48 h, control line for the selectivity index; series mostly up to 57.5 µM; activity change, negative = cytotoxicity: at the top concentration", "procedure,_shortened": "(§1)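 Cells, 1,000 per well, plated 16 h, then exposed 48 h at 37 C to compounds. Viability by ATPlite luminescence after 15 min at room temperature.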", "values": [{"compound": "CC1CC(=O)C2=C(C1)C1OC1C1(O)C2C(=O)c2cccc(O)c2C1O", "note": "(stereo not given)", "activity change, negative = cytotoxicity": "-37.5% [at 38.5 µM]"}, {"compound": "C=CC(=O)N1CCCC(n2nc(-c3ccc(Oc4ccccc4)cc3)c3c(N)ncnc32)C1", "note": "(stereo not given)", "activity change, negative = cytotoxicity": "15%"}, {"compound": "Cc1cc(C)c2c(c1)C(N(Cc1cc(C(F)(F)F)cc(C(F)(F)F)c1)c1nnn(C)n1)CCCN2CC1CCC(C(=O)O)CC1", "note": "(stereo not given)", "activity change, negative = cytotoxicity": "-16.4%"}, {"compound": "OC1CCC(Nc2nc(-c3ccccc3)nc3[nH]ccc23)CC1", "note": "(stereo not given)", "activity change, negative = cytotoxicity": "0.995%"}, {"compound": "C=C[C@@]1(C)CCC2C(=CCC3[C@]2(C)CCC[C@@]3(C)C(=O)O)C1", "note": "(stereo not given in full)", "activity change, negative = cytotoxicity": "-22.8%"}, {"compound": "Cc1nc2ccc(CN(C)c3ccc(C(=O)NC(CCC(=O)O)C(=O)O)s3)cc2c(=O)[nH]1", "note": "(stereo not given)", "activity change, negative = cytotoxicity": "-23%"}, {"compound": "Cn1c(=O)c(F)c(Nc2ccc(I)cc2F)c2c(=O)n(CC(O)CO)cnc21", "note": "(stereo not given)", "activity change, negative = cytotoxicity": "-6.76%"}, {"compound": "COc1ccccc1S(=O)(=O)Nc1ccc2c(c1)CN(C)C(=O)N2", "activity change, negative = cytotoxicity": "-18%"}, {"compound": "Nc1ncnc2c1nc(Cl)n2C1OC2COP(=O)(O)OC2C1O", "note": "(stereo not given)", "Potency": "10 µM (active)"}, {"compound": "CC#C[C@@H](CC(=O)O)c1ccc(OCc2cccc(-c3ccc(C(F)(F)F)cc3)c2)cc1", "activity change, negative = cytotoxicity": "-3.46%"}, {"compound": "FC(F)(F)c1ccccc1-c1cc(C(F)(F)F)c2nc(C3=NOC4(CCCCC4)C3)[nH]c2c1", "activity change, negative = cytotoxicity": "5%"}, {"compound": "Nc1nc2c(ncn2C2OC3COP(=O)(O)OC3C2O)c(=O)[nH]1", "note": "(stereo not given)", "activity change, negative = cytotoxicity": "0.85%"}, {"compound": "O=C(Nc1ccc2[nH]nc(-c3ccncc3)c2c1)[C@@H]1CCN(CC(=O)N2CCN(c3ccc(-c4ncccn4)cc3)CC2)C1", "activity change, negative = cytotoxicity": "-4.25%"}, {"compound": "C/C(=C\\Cc1c(O)c(Cl)c(C)c(C=O)c1O)CC/C=C(\\C)[C@H]1CC(=O)C(C)(C)O1", "activity change, negative = cytotoxicity": "-22.1% [at 25.3 µM]"}, {"compound": "CC1(C)SCCN(S(=O)(=O)c2ccc(Oc3ccncc3)cc2)[C@H]1C(=O)NO", "activity change, negative = cytotoxicity": "-2.01%"}, {"compound": "O=C(c1ccc(OC(F)F)c(C#Cc2ccccn2)c1)N1Cc2cccnc2C1", "activity change, negative = cytotoxicity": "-0.514%"}, {"compound": "CC(F)(F)CN1CCOc2c(nn(-c3ccccc3Cl)c2-c2ccc(Cl)cc2)C1=O", "activity change, negative = cytotoxicity": "-3.05%"}, {"compound": "COc1cc2ncnc(Nc3ccc(O)c(Br)c3)c2cc1OC", "activity change, negative = cytotoxicity": "20.8%"}, {"compound": "CCCSc1nc(N[C@@H]2C[C@H]2c2ccc(F)c(F)c2)c2nnn([C@@H]3C[C@H](OCCO)[C@@H](O)[C@H]3O)c2n1", "activity change, negative = cytotoxicity": "12.4%"}, {"compound": "Fc1ccc(CN2CCC(Nc3ccc(C(F)(F)F)nn3)CC2)cc1F", "activity change, negative = cytotoxicity": "0.969%"}, {"compound": "CCCn1ncc(CN2CCCC(C(=O)c3cccc(OC(C)C)c3)C2)c1C", "note": "(stereo not given)", "activity change, negative = cytotoxicity": "-14.3%"}, {"compound": "CC(C)c1ccc(NC(=O)c2cccs2)c(-c2nc3ccccc3[nH]c2=O)c1", "activity change, negative = cytotoxicity": "2.67%"}, {"compound": "Cc1nc(N2CCN(C(=O)c3ccco3)CC2)c2c3c(sc2n1)CCCC3", "activity change, negative = cytotoxicity": "2.3%"}, {"compound": "CC(O)(C(=O)C1CC1(CO)COC1OC(CO)C(O)C(O)C1O)C1C(O)CC2C3CC=C4CC(O)CC(O)C4(C)C3C(O)CC21C", "note": "(stereo not given)", "Potency": "1.41 µM (active)"}, {"compound": "O=C(C1CCCCC1)N(CCN1CCN(c2ccccc2O)CC1)c1ccccn1", "activity change, negative = cytotoxicity": "-3.04%"}, {"compound": "C=C[C@@]12COC(=O)C(=C)[C@@H]1[C@@H](O)[C@H](C(=C)C(=O)OC)[C@@H](O)C2", "activity change, negative = cytotoxicity": "-40.6% [at 38.5 µM]"}, {"compound": "CC[C@H](C(=O)Nc1ccccc1N1CCCC1)c1ccccc1", "activity change, negative = cytotoxicity": "2.64%"}]}, {"system": "JEG-3", "assay": "Primary qHTS to identify gynecologic anti-cancer compounds using libraries of approved drugs and bioactive compounds (AID 1345084)", "details": "Gynecologic cancer cell panel viability, ATPlite luminescence, 48 h; series mostly up to 57.5 µM; activity change, negative = cytotoxicity: at the top concentration", "procedure,_shortened": "as §1", "values": [{"compound": "C=CC(=O)N1CCCC(n2nc(-c3ccc(Oc4ccccc4)cc3)c3c(N)ncnc32)C1", "note": "(stereo not given)", "activity change, negative = cytotoxicity": "25.8%"}, {"compound": "Cc1cc(C)c2c(c1)C(N(Cc1cc(C(F)(F)F)cc(C(F)(F)F)c1)c1nnn(C)n1)CCCN2CC1CCC(C(=O)O)CC1", "note": "(stereo not given)", "activity change, negative = cytotoxicity": "-24.9%"}, {"compound": "OC1CCC(Nc2nc(-c3ccccc3)nc3[nH]ccc23)CC1", "note": "(stereo not given)", "activity change, negative = cytotoxicity": "-6.5%"}, {"compound": "C=C[C@@]1(C)CCC2C(=CCC3[C@]2(C)CCC[C@@]3(C)C(=O)O)C1", "note": "(stereo not given in full)", "activity change, negative = cytotoxicity": "-19.4%"}, {"compound": "Cn1c(=O)c(F)c(Nc2ccc(I)cc2F)c2c(=O)n(CC(O)CO)cnc21", "note": "(stereo not given)", "activity change, negative = cytotoxicity": "-2.89%"}, {"compound": "COc1ccccc1S(=O)(=O)Nc1ccc2c(c1)CN(C)C(=O)N2", "activity change, negative = cytotoxicity": "-30%"}, {"compound": "NCC1CCN(c2nccc(-c3ccc4ccccc4c3)n2)CC1", "activity change, negative = cytotoxicity": "-20.8%"}, {"compound": "Nc1ncnc2c1nc(Cl)n2C1OC2COP(=O)(O)OC2C1O", "note": "(stereo not given)", "Potency": "15.8 µM (active)"}, {"compound": "C[C@H](Oc1cc(-n2cnc3ccc(CN4CCN(C)CC4)cc32)sc1C(N)=O)c1ccccc1C(F)(F)F", "Potency": "3.16 µM (active)"}, {"compound": "CC#C[C@@H](CC(=O)O)c1ccc(OCc2cccc(-c3ccc(C(F)(F)F)cc3)c2)cc1", "activity change, negative = cytotoxicity": "-28.7%"}, {"compound": "N#C/C(=C1\\Nc2ccccc2S1)c1ccnc(NCCc2cccnc2)n1", "activity change, negative = cytotoxicity": "-1.13%"}, {"compound": "FC(F)(F)c1ccccc1-c1cc(C(F)(F)F)c2nc(C3=NOC4(CCCCC4)C3)[nH]c2c1", "activity change, negative = cytotoxicity": "-8.5%"}, {"compound": "Nc1nc2c(ncn2C2OC3COP(=O)(O)OC3C2O)c(=O)[nH]1", "note": "(stereo not given)", "activity change, negative = cytotoxicity": "4.34%"}, {"compound": "O=C(Nc1ccc2[nH]nc(-c3ccncc3)c2c1)[C@@H]1CCN(CC(=O)N2CCN(c3ccc(-c4ncccn4)cc3)CC2)C1", "activity change, negative = cytotoxicity": "8.87%"}, {"compound": "CC1(C)SCCN(S(=O)(=O)c2ccc(Oc3ccncc3)cc2)[C@H]1C(=O)NO", "activity change, negative = cytotoxicity": "0.0788%"}, {"compound": "O=C(c1ccc(OC(F)F)c(C#Cc2ccccn2)c1)N1Cc2cccnc2C1", "activity change, negative = cytotoxicity": "0.778%"}, {"compound": "CC(F)(F)CN1CCOc2c(nn(-c3ccccc3Cl)c2-c2ccc(Cl)cc2)C1=O", "activity change, negative = cytotoxicity": "15.5%"}, {"compound": "COc1cc2ncnc(Nc3ccc(O)c(Br)c3)c2cc1OC", "activity change, negative = cytotoxicity": "-10.2%"}, {"compound": "CCCSc1nc(N[C@@H]2C[C@H]2c2ccc(F)c(F)c2)c2nnn([C@@H]3C[C@H](OCCO)[C@@H](O)[C@H]3O)c2n1", "activity change, negative = cytotoxicity": "9.79%"}, {"compound": "CNc1nc(NCc2ccc(NS(C)(=O)=O)cc2Cl)cc(-c2ccccn2)n1", "activity change, negative = cytotoxicity": "22%"}, {"compound": "Fc1ccc(CN2CCC(Nc3ccc(C(F)(F)F)nn3)CC2)cc1F", "activity change, negative = cytotoxicity": "-3.65%"}, {"compound": "CCCn1ncc(CN2CCCC(C(=O)c3cccc(OC(C)C)c3)C2)c1C", "note": "(stereo not given)", "activity change, negative = cytotoxicity": "-1.25%"}, {"compound": "C=C1C(=O)O[C@@H]2/C=C(\\C)CC/C=C(/C=O)[C@H](OC)[C@@H](OC(=O)C(C)C)[C@@H]12", "activity change, negative = cytotoxicity": "-3.8% [at 38.5 µM]"}, {"compound": "CC(C)c1ccc(NC(=O)c2cccs2)c(-c2nc3ccccc3[nH]c2=O)c1", "activity change, negative = cytotoxicity": "-23.1%"}, {"compound": "Cc1nc(N2CCN(C(=O)c3ccco3)CC2)c2c3c(sc2n1)CCCC3", "activity change, negative = cytotoxicity": "8.15%"}, {"compound": "COc1ccc(C[C@H]2COC(=O)[C@@H]2Cc2ccc(O[C@@H]3O[C@H](CO)[C@@H](O)[C@H](O)[C@H]3O)c(OC)c2)cc1OC", "activity change, negative = cytotoxicity": "2.11% [at 25.3 µM]"}, {"compound": "O=C(C1CCCCC1)N(CCN1CCN(c2ccccc2O)CC1)c1ccccn1", "activity change, negative = cytotoxicity": "-0.169%"}, {"compound": "CC[C@H](C(=O)Nc1ccccc1N1CCCC1)c1ccccc1", "activity change, negative = cytotoxicity": "12.8%"}]}]}
